PubChem BioAssay (NCATS)
Values joined by “and” are separate entries in the source; they are usually repeats but may differ in a detail not shown here. Equal values may be shown once. A number with no mark means an inactive call. Records with an inconclusive call do not appear. Active and inactive are the calls of the source. Unless noted, calls come from the whole dose curve.

The compounds below were run against Cytochrome P450 3A4 (Homo sapiens) (UniProt P08684) (assay: qHTS Assay for Activators of Cytochrome P450 3A4 (AID 885; active = well fitted activation curve with a large enough effect; note: nearly all actives have a fitted effect of over 65% in size)). Conditions: recombinant CYP3A4, Luciferin-PPXE luminescence, 60 min; series mostly up to 57.1 µM.
Cytochrome P450 3A4 (Homo sapiens), sequence (P08684 whole entry, looked up): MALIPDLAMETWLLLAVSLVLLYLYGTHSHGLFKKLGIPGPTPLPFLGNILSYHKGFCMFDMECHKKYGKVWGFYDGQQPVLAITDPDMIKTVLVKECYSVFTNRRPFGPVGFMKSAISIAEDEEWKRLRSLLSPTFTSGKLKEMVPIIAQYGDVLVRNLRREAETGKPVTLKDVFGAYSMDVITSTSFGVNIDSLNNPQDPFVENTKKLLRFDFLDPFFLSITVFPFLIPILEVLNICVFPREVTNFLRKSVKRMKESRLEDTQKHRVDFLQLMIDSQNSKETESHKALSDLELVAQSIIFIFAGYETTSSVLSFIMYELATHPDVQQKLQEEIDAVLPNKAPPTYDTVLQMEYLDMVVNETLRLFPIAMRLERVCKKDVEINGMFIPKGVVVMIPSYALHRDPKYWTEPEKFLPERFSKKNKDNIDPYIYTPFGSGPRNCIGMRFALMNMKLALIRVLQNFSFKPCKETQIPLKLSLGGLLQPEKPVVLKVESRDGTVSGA
Summary of the method: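 Activators are scored by enhanced luminescence from CYP3A4 conversion of luciferin-PPXE (25uM, equal to KM) to luciferin, after 60 min at RT with an NADPH-regenerating system.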

| Compound | Potency |
| --- | --- |
| Cc1cc(C)c(N)cc1C | inactive |
| CCCCC(CC)COC(=O)CCCCC(=O)OCC(CC)CCCC (stereo not given) | inactive |
| Cc1cc([N+](=O)[O-])ccc1N | inactive |
| CC1(C)CC(N=C=O)CC(C)(CN=C=O)C1 (stereo not given) | inactive |
| Cc1ccc([N+](=O)[O-])cc1N | inactive |
| CC/C(=C(\c1ccccc1)c1ccc(OCCN(C)C)cc1)c1ccc(O)cc1 | inactive |
| CN(C)c1ccc(Cc2ccc(N(C)C)cc2)cc1 | inactive |
| Cc1ccc2ccc3cccc4ccc1c2c34 | inactive |
| Nc1ccc(-c2ccc(N)c(O)c2)cc1O | inactive |
| CCCCC(CC)COP(=O)(OCC(CC)CCCC)OCC(CC)CCCC (stereo not given) | inactive |
| Nc1ccc(Cl)cc1Cl | inactive |

What follows are compounds tested against Bile acid receptor (Homo sapiens) (UniProt Q96RI1) (assay: qHTS assay for small molecule agonists of farnesoid X receptor signaling (AID 588527;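 note: 0% = vehicle basal and 100% = reference agonist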)). Conditions: HEK293T FXR-UAS-bla, beta-lactamase ratio, 16 h; activation: hits give high values.
Bile acid receptor (Homo sapiens), sequence (Q96RI1 whole entry, looked up): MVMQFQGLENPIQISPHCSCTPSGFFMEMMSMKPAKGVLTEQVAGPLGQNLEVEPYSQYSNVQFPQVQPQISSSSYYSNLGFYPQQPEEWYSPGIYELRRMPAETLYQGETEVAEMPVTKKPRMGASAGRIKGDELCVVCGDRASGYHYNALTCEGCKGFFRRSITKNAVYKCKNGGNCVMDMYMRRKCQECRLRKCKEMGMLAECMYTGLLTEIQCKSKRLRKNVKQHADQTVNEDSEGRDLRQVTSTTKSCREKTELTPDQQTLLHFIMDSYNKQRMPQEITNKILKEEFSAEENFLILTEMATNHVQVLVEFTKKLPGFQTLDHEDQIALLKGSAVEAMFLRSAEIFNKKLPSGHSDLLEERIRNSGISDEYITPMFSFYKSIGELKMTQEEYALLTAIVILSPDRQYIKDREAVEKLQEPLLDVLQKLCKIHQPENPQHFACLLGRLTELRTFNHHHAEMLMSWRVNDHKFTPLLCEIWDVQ
Summary of the method: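 Read-out: beta-lactamase reporter fluorescence with CCF4 substrate in GeneBLAzer FXR-UAS-bla HEK293T cells, after 16 h compound exposure at 37 C. Response scaled between DMSO basal (0%) and chenodeoxycholic acid at 100 uM (100%).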

| Compound | activation |
| --- | --- |
| Cc1cc(C)c(N)cc1C | -1.7% |
| COc1ccccc1[N+](=O)[O-] | -1.25% and -5.38% |
| Cc1ccc(-c2c(Cl)nc(C#N)n2S(=O)(=O)N(C)C)cc1 | 4.98% |
| Nc1cccc(C(F)(F)F)c1 | -1.94% and -0.257% |
| CCCCC(CC)COC(=O)CCCCC(=O)OCC(CC)CCCC (stereo not given) | -0.368% and -0.458% |
| Cc1cc([N+](=O)[O-])ccc1N | -0.935% |
| CN(C)CCCCCCN(C)C | -2.62% |
| CC1(C)CC(N=C=O)CC(C)(CN=C=O)C1 (stereo not given) | -0.574% and 2.35% |
| Cc1ccc([N+](=O)[O-])cc1N | -0.807% and -1.04% |
| Cc1nn(C)c(Oc2ccccc2)c1/C=N/OCc1ccc(C(=O)OC(C)(C)C)cc1 | 6.71% |
| CCOC(=O)[C@H](C)Oc1ccc(Oc2nc3ccc(Cl)cc3o2)cc1 | -2.5% |
| CCc1nn(C)c(C(=O)NCc2ccc(C(C)(C)C)cc2)c1Cl | 2.45% |
| C[Si](Cn1cncn1)(c1ccc(F)cc1)c1ccc(F)cc1 | 2.34% |
| Nc1ccccc1O | -1.93% |
| c1ccccc1 | -0.124% [middle of 4 runs] |
| CC/C(=C(\c1ccccc1)c1ccc(OCCN(C)C)cc1)c1ccc(O)cc1 | 1.2% |
| Oc1ccc2ccccc2c1N=Nc1ccccc1 | 3.78% |

| Compound | activation |
| --- | --- |
| CCOP(=O)(OCC)Oc1ccc([N+](=O)[O-])cc1 | 2.69% |
| CN(C)c1ccc(Cc2ccc(N(C)C)cc2)cc1 | -1.47% |
| ClC(Cl)Cl | 0.676% |
| CN(c1c(Br)cc(Br)cc1Br)c1c([N+](=O)[O-])cc([N+](=O)[O-])cc1C(F)(F)F | 1.9% |
| CN(C)C=O | -2.96% and -2.36% and -5.04% |
| Cc1ccc2ccc3cccc4ccc1c2c34 | -4.07% |
| O=[N+]([O-])c1cc(C(F)(F)F)c(Cl)c([N+](=O)[O-])c1Nc1ncc(C(F)(F)F)cc1Cl | 2.48% |
| c1ccc2cc3c(ccc4ccccc43)cc2c1 | 2.13% |
| c1ccc(-c2ccc(-c3ccccc3)cc2)cc1 | 2.41% |
| CCC[CH2][Sn]([CH2]CCC)([CH2]CCC)[O][Sn]([CH2]CCC)([CH2]CCC)[CH2]CCC | 0.0431% |
| CCC(C)(c1ccc(O)cc1)c1ccc(O)cc1 | 1.29% |
| [Cu+2].[O-]c1cccc2cccnc12.[O-]c1cccc2cccnc12 | -9.69% |
| O=C1c2ccccc2C(=O)N1SC(Cl)(Cl)Cl | 6.44% |
| c1ccc2c(c1)ccc1c3ccccc3ccc21 | -1.28% |
| Nc1ccc(-c2ccc(N)c(O)c2)cc1O | -0.21% |
| CCCCC(CC)COP(=O)(OCC(CC)CCCC)OCC(CC)CCCC (stereo not given) | -0.972% |
| Nc1ccc(Cl)cc1Cl | 0.621% and -4.4% |
